In publication PMC7862700, “An all-to-all approach to the identification of sequence-specific readers for epigenetic DNA modifications on cytosine”:

What was measured:
Assay in all cases: DAPPL (digital affinity profiling via proximity ligation, sequencing); 10 mM Tris-HCl pH 7.5, 50 mM NaCl, 1 mM DTT, 4% glycerol, room temperature, 30 min; GST-TFs on glutathione beads, 16-mer random dsDNA library, 0.1% formaldehyde crosslink after washing; high values mean tight binding
FLI1 = molecular target: T1, FLI1 (Homo sapiens, UniProt Q01543 1-452); conditions: protein: recombinant; tags: N-terminal GST; dsDNA, one strand shown
T1 sequence: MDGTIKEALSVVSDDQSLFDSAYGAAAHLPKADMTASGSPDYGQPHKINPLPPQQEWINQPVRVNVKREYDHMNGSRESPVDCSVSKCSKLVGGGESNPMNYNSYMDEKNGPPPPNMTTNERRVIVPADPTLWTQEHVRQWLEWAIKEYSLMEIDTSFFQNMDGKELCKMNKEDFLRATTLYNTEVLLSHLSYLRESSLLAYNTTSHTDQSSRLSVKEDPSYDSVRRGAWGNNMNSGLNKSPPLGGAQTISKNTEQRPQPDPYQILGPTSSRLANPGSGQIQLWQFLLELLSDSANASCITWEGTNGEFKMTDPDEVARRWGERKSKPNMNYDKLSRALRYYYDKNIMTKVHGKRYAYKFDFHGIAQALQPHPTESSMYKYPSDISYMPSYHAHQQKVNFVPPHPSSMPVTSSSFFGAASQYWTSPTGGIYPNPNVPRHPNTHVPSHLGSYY
Method in brief: (§1)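 Human transcription factors carrying a GST fusion were produced in yeast, bound to glutathione beads, tagged with DNA barcodes and pooled together with a tag-only sample. Each pool was held with 200 nmole of a random double-stranded 16-mer DNA library in Tris/NaCl/DTT/glycerol buffer for 30 min at room temperature, then washed, crosslinked in 0.1% formaldehyde, proximity-ligated with BsaI/T4 ligase (1 h, 37 °C), PCR-amplified and sequenced on an Illumina NextSeq500. Binding signal is the read frequency of each hexamer for a given factor divided by its frequency in the tag-only sample.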

ELK1 = molecular target: T2, ELK1 (Homo sapiens, UniProt P19419 1-428); conditions: protein: recombinant; tags: N-terminal GST; dsDNA, one strand shown
T2 sequence: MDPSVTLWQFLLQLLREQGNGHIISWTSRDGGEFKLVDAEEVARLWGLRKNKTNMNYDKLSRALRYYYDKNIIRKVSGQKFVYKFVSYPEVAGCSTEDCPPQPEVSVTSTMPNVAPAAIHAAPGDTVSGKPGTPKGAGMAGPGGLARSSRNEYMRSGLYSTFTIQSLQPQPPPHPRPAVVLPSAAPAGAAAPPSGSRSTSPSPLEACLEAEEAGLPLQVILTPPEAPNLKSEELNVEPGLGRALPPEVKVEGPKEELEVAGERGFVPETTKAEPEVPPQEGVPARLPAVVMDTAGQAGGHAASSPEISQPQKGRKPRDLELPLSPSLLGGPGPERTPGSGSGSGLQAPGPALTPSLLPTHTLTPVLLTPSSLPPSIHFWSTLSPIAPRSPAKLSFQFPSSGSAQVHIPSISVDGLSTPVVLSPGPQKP
Method in brief: as §1

GABPA = molecular target: T3, GABPA (Homo sapiens, UniProt Q06546 1-454); conditions: protein: recombinant; tags: N-terminal GST; dsDNA, one strand shown
T3 sequence: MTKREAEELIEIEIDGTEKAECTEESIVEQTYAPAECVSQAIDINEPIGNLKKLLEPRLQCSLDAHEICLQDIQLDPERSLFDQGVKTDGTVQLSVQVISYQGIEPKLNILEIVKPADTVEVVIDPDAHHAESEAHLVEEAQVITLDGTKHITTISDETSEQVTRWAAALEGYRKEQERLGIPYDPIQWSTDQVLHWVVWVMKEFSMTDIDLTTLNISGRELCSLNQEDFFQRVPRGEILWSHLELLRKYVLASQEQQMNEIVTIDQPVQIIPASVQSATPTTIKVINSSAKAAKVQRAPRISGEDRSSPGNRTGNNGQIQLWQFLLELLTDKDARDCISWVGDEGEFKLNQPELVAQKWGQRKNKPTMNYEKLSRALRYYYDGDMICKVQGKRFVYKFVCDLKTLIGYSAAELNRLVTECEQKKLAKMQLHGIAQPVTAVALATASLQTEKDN
Method in brief: as §1

ERG = molecular target: T4, ERG (Homo sapiens, UniProt P11308 1-479); conditions: protein: recombinant; tags: N-terminal GST; dsDNA, one strand shown
T4 sequence: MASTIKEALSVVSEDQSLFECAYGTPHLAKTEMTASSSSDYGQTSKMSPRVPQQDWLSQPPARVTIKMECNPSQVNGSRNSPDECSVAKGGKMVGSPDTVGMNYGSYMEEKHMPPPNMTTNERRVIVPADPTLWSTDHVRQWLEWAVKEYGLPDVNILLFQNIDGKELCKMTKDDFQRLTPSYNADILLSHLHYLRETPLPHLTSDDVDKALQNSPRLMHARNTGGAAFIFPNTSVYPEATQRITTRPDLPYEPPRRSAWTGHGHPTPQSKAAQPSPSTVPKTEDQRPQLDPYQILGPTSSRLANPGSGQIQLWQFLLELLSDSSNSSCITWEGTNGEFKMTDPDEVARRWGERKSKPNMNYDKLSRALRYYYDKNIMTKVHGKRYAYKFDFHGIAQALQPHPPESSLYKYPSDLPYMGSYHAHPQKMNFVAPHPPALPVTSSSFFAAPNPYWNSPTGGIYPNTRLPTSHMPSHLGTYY
Method in brief: as §1

ELF1 = ELF1 (Homo sapiens, UniProt P32519 1-619); conditions: protein: recombinant; tags: N-terminal GST; dsDNA, one strand shown
Chain of ELF1 (P32519 whole entry): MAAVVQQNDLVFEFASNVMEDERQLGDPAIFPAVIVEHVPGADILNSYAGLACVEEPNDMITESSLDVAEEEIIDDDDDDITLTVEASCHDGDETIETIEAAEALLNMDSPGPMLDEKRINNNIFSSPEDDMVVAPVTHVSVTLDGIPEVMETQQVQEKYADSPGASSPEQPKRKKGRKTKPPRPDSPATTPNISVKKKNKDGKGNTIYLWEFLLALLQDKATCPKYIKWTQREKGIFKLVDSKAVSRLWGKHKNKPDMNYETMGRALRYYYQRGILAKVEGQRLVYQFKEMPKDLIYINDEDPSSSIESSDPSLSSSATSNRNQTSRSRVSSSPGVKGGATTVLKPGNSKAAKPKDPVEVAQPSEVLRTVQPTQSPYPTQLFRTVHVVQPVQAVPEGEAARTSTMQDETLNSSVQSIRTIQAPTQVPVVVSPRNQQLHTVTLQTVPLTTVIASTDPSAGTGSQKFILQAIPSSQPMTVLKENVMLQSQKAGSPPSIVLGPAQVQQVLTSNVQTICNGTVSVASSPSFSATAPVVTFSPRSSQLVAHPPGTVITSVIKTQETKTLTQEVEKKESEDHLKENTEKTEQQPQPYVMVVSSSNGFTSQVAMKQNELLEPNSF
Method in brief: as §1

EHF = molecular target: T5, EHF (Homo sapiens, UniProt Q9NZC4 1-300); conditions: protein: recombinant; tags: N-terminal GST; dsDNA, one strand shown
T5 sequence: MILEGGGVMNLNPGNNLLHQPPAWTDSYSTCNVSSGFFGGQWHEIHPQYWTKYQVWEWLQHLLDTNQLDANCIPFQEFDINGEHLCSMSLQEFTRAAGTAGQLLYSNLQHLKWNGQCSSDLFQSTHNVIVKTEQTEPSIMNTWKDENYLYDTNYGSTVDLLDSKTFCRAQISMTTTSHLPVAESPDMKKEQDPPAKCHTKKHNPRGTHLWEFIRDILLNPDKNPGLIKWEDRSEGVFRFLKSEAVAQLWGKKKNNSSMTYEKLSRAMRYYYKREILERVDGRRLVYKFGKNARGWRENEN
Method in brief: as §1

SPI1 = SPI1 (Homo sapiens, UniProt P17947 1-270); conditions: protein: recombinant; tags: N-terminal GST; dsDNA, one strand shown
Method in brief: as §1

SPIB = SPIB (Homo sapiens, UniProt Q01892 1-262); conditions: protein: recombinant; tags: N-terminal GST; dsDNA, one strand shown
Chain of SPIB (Q01892 whole entry): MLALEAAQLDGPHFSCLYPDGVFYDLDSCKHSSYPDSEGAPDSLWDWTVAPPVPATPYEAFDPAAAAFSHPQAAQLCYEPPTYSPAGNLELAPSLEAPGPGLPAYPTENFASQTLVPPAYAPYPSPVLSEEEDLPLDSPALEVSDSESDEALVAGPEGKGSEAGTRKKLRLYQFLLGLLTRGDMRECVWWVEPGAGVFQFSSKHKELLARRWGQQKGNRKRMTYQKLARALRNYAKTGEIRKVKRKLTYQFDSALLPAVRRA
Method in brief: as §1

ELK3 = molecular target: T6, ELK3 (Homo sapiens, UniProt P41970 1-407); conditions: protein: recombinant; tags: N-terminal GST; dsDNA, one strand shown
T6 sequence: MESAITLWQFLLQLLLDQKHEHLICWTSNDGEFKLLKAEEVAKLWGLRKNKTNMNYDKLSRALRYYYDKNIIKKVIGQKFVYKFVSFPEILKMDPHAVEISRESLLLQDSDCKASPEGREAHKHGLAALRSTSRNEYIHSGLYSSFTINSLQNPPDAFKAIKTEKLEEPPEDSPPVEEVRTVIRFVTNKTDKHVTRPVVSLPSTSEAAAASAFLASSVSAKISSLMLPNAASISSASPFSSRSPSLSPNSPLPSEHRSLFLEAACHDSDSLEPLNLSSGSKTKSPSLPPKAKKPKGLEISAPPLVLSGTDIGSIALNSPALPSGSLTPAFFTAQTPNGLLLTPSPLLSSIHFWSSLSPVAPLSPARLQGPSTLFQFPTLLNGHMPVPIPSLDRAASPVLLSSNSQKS
Method in brief: as §1

FEV = molecular target: T7, FEV (Homo sapiens, UniProt Q99581 1-238); conditions: protein: recombinant; tags: N-terminal GST; dsDNA, one strand shown
T7 sequence: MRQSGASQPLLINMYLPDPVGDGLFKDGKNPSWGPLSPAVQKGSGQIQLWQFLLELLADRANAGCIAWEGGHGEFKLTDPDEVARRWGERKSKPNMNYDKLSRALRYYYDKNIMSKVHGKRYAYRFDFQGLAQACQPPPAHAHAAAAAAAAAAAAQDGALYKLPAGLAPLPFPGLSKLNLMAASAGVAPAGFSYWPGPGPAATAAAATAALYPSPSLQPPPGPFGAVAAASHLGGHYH
Method in brief: as §1

ETV5 = ETV5 (Homo sapiens, UniProt P41161 1-510); conditions: protein: recombinant; tags: N-terminal GST; dsDNA, one strand shown
Chain of ETV5 (P41161 whole entry): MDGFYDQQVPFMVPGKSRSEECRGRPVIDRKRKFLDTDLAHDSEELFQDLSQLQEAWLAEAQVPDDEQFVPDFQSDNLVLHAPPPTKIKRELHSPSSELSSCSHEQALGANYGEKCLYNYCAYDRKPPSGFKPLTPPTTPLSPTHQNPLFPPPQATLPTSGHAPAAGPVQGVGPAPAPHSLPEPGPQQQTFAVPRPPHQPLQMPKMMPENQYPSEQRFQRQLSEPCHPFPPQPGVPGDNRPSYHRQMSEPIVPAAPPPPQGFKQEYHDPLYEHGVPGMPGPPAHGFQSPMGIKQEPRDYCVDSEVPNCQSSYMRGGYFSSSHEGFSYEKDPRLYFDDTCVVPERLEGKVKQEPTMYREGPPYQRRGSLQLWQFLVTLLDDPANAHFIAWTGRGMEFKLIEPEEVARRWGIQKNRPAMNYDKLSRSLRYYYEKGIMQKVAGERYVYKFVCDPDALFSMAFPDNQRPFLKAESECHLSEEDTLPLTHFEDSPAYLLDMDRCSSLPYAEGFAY
Method in brief: as §1

HSF1 = HSF1 (Homo sapiens, UniProt Q00613 1-529); conditions: protein: recombinant; tags: N-terminal GST; chain copies: 3; dsDNA, one strand shown
Chain of HSF1 (Q00613 whole entry): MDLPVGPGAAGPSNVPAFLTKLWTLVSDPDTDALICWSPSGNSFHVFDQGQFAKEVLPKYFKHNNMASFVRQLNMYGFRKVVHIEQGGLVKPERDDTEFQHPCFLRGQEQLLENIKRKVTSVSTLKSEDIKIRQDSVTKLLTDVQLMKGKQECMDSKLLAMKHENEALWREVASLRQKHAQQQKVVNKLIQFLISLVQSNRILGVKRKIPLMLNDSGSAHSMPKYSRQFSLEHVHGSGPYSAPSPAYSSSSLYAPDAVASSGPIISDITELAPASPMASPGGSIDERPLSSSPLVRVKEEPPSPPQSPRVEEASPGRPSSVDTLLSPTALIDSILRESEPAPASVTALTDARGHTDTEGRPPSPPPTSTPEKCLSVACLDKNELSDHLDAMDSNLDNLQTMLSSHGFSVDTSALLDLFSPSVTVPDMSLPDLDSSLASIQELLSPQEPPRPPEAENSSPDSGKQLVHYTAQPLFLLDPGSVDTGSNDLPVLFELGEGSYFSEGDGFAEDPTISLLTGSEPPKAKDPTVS
Method in brief: as §1

SPIC = molecular target: T8, SPIC (Homo sapiens, UniProt Q8N5J4 1-248); conditions: protein: recombinant; tags: N-terminal GST; dsDNA, one strand shown
T8 sequence: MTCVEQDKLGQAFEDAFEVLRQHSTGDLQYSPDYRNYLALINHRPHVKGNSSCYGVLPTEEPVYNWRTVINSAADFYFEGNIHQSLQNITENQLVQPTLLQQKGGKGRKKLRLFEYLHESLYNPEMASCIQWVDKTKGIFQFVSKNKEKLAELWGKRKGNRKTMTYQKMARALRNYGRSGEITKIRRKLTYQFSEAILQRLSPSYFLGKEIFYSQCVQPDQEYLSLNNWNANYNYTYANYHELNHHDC
Method in brief: as §1

ELF4 = ELF4 (Homo sapiens, UniProt Q99607 1-663); conditions: protein: recombinant; tags: N-terminal GST; dsDNA, one strand shown
Chain of ELF4 (Q99607 whole entry): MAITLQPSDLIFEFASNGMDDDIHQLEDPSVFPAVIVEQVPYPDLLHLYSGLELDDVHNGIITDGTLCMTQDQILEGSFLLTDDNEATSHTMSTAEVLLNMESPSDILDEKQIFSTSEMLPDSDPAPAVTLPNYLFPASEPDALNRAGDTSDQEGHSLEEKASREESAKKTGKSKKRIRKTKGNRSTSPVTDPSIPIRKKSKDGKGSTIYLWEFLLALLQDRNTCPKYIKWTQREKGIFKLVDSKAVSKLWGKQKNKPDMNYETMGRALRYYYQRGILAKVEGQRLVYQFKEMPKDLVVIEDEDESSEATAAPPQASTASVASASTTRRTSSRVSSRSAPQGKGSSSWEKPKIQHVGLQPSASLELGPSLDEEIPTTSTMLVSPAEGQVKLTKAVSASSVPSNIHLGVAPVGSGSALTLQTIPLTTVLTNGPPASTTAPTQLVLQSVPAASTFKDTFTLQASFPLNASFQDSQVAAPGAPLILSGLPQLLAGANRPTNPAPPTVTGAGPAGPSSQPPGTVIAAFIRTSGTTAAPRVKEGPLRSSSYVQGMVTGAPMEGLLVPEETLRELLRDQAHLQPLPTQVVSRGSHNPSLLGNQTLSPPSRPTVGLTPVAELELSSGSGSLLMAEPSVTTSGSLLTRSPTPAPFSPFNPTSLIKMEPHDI
Method in brief: as §1

ELK4 = molecular target: T9, ELK4 (Homo sapiens, UniProt P28324-2 1-405); conditions: protein: recombinant; tags: N-terminal GST; dsDNA, one strand shown
T9 sequence: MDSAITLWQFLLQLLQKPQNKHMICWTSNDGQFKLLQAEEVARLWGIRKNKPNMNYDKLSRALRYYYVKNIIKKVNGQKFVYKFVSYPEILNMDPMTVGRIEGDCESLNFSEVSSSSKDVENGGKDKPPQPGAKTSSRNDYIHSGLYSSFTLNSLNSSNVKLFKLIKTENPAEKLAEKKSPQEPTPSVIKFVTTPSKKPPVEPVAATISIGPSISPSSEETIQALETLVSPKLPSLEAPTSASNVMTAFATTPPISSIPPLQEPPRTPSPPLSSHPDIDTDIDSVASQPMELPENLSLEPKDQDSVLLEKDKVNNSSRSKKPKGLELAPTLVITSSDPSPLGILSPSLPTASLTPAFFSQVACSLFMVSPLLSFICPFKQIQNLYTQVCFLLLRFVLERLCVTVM
Method in brief: as §1

ETV2 = molecular target: T10, ETV2 (Homo sapiens, UniProt O00321 1-342); conditions: protein: recombinant; tags: N-terminal GST; dsDNA, one strand shown
T10 sequence: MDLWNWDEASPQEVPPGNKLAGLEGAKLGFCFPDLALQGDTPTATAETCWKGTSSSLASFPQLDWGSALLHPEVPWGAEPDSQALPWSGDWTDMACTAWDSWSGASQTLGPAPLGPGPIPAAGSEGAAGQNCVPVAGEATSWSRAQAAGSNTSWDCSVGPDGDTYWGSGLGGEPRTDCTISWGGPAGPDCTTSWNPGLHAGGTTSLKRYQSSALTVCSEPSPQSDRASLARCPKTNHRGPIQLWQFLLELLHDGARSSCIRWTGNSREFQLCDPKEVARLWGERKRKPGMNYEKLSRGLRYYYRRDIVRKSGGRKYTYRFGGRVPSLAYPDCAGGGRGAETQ
Method in brief: as §1

ELF3 = molecular target: T11, ELF3 (Homo sapiens, UniProt P78545 1-371); conditions: protein: recombinant; tags: N-terminal GST; dsDNA, one strand shown
T11 sequence: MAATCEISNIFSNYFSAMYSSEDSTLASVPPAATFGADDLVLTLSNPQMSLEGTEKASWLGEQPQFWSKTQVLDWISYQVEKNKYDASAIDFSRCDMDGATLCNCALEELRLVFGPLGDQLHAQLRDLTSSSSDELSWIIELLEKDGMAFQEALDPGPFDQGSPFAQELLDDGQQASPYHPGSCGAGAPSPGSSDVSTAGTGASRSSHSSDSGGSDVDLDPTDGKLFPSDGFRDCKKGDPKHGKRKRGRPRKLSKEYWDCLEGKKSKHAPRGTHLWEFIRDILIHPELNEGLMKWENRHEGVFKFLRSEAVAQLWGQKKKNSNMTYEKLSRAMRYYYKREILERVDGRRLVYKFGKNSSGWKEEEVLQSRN
Method in brief: as §1

CRX = CRX (Homo sapiens, UniProt O43186 1-299); conditions: protein: recombinant; tags: N-terminal GST; dsDNA, one strand shown
Chain of CRX (O43186 whole entry): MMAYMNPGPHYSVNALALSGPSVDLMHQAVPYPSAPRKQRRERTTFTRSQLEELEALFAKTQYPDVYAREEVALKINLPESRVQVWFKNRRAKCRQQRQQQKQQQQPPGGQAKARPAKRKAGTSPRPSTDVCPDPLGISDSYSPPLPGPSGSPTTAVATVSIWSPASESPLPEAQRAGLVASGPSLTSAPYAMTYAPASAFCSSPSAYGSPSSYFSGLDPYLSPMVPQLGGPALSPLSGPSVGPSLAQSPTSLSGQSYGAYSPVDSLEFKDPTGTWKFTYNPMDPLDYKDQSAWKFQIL
Method in brief: as §1

ETV1 = ETV1 (Homo sapiens, UniProt P50549 1-477); conditions: protein: recombinant; tags: N-terminal GST; dsDNA, one strand shown
Chain of ETV1 (P50549 whole entry): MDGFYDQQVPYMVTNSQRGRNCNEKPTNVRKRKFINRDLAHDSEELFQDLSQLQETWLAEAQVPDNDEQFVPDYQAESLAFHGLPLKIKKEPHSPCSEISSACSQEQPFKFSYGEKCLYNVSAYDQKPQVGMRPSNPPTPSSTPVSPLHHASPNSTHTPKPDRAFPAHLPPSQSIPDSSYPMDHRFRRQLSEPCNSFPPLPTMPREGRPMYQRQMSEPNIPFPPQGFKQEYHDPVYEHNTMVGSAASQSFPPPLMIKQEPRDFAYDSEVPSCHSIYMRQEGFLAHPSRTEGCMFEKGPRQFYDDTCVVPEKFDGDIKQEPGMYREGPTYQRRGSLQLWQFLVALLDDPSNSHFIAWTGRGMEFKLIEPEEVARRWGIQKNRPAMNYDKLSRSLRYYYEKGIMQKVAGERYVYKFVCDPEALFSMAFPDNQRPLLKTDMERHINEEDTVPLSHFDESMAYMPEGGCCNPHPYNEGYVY
Method in brief: as §1

Sequence: CATCTT
- binding signal (FLI1): 1.18 fold enrichment (6-mer frequency, TF over GST control)
- binding signal (ELK1): 1.27 fold enrichment (6-mer frequency, TF over GST control)
- binding signal (GABPA): 1.17 fold enrichment (6-mer frequency, TF over GST control)
- binding signal (ERG): 1.27 fold enrichment (6-mer frequency, TF over GST control)
- binding signal (ELF1): 1.25 fold enrichment (6-mer frequency, TF over GST control)
- binding signal (EHF): 1.2 fold enrichment (6-mer frequency, TF over GST control)
- binding signal (SPI1): 1.21 fold enrichment (6-mer frequency, TF over GST control)
- binding signal (SPIB): 1.21 fold enrichment (6-mer frequency, TF over GST control)
- binding signal (ELK3): 1.29 fold enrichment (6-mer frequency, TF over GST control)
- binding signal (FEV): 1.16 fold enrichment (6-mer frequency, TF over GST control)
- binding signal (ETV5): 1.21 fold enrichment (6-mer frequency, TF over GST control)
- binding signal (HSF1): 1.17 fold enrichment (6-mer frequency, TF over GST control)
- binding signal (SPIC): 1.11 fold enrichment (6-mer frequency, TF over GST control)
- binding signal (ELF4): 1.12 fold enrichment (6-mer frequency, TF over GST control)
- binding signal (ELK4): 1.31 fold enrichment (6-mer frequency, TF over GST control)
- binding signal (ETV2): 1.29 fold enrichment (6-mer frequency, TF over GST control)
- binding signal (ELF3): 1.23 fold enrichment (6-mer frequency, TF over GST control)
- binding signal (CRX): 1.33 fold enrichment (6-mer frequency, TF over GST control)
- binding signal (ETV1): 1.24 fold enrichment (6-mer frequency, TF over GST control)
